Measured values published in PubChem BioAssay (Tox21).
Active and inactive are the calls of the source. Calls come from the whole dose curve; as a rule, active = well fitted curve in the direction sought with a large enough effect in the repeat runs; inconclusive = weak or mixed curves; inactive = flat fitted curve, though single readings scatter.

Assay: qHTS assay to test for compound auto fluorescence at 590 nm (red) in HEK293 cell free culture (AID 720683)
Details: cell-free medium autofluorescence, Ex540/Em590 red; series mostly up to 91.3 µM; fluorescence, % of fluorescent control: at the top concentration
Description: U.S. Tox21 Program National Center for Advancing Translational Sciences [NCATS] NIH Chemical Genomics Center [NCGC] U.S. Environmental Protection Agency [EPA] National Institutes of Environmental Health Sciences [NIEHS] National Toxicology Program [NTP] U.S. Food and Drug Administration [FDA] Tox21 Assay Overview: Compound auto fluorescence often interferes with screening of the compound library against various biological targets and signaling pathways. Some of these compounds may have fluorophoric properties. Such properties may interfere with the assay outputs resulting in false positives and/or negatives. To decrease such complications and ensure the compound activities are relevant in terms of biological response, the Tox21 10K compound library was screened for auto fluorescence. From the fluorophores used as reporter signals in our screening assays, the auto fluorescence equivalencies of compounds against three fluorophores have been evaluated: Triamterene, Fluorescein and Rose Bengal sodium for blue, green and red fluorescence, respectively. The fluorescence intensities were measured using Excitation/Emission wavelengths at 405/460nm, 485/535nm and 540/590nm for blue, green and red labels, respectively. This assay includes the red fluorescence data.
Tox21 Assay Protocol Summary: 5 uL of culture medium (DMEM containing 10% FBS) per well was dispensed into black wall/clear bottom 1536-well plates using a Multidrop Combi Dispenser (ThermoFisher Scientific, Waltham, MA). After 23 nL compound or DMSO vehicle was transferred into assay plate by a pintool work station (Kalypsys, San Diego, CA), fluorescence intensities in the assay plates were measured by an Envision (PerkinElmer, Shelton, CT) plate reader using three labels for measuring blue, green and red fluorescence at […] 460, 535 and 590nm respectively.
% is set by controls: 0 for no effect and ±100 for the full control effect.

SMILES | fluorescence, % of fluorescent control | outcome
CCCCCCCCN(C)CCCCCCCC | 0.0653% [at 95.7 µM] (inactive) | –
NS(=O)(=O)c1cc2c(cc1C(F)(F)F)NC(Cc1ccccc1)NS2(=O)=O (stereo not given) | 0.0682% [at 18.6 µM] (inactive) | –
CCCCCCCCC=O | -0.0717% (inactive) | –
CC(=O)O[C@H](CC(=O)[O-])C[N+](C)(C)C | 0.0461% (inactive) | –
Cc1onc(-c2ccccc2)c1-c1ccc(S(N)(=O)=O)cc1 | -0.349% [at 46 µM] (inactive) | –
O=C(O)Cc1cc(I)c(Oc2cc(I)c(O)c(I)c2)c(I)c1 | -0.0151% (inactive) | –
C=C[Si](OC)(OC)OC | -0.0869% (inactive) | –
C=C(C)C(=O)OCCC(C)OC(=O)C(=C)C (stereo not given) | 0.0703% (inactive) | –
COC(=O)CCCCCCCCC(=O)OC | -0.0421% (inactive) | –
CC(C)(O)c1ccccc1 | 0.0604% (inactive) | –
C1CCCCCCCCCCC1 | -0.0432% [at 18.6 µM] (inactive) | –
CC(C)(C)CC(C)(C)N | -0.497% (inactive) | –
CCCCNc1ccccc1 | -0.0404% (inactive) | –
COC[C@H](c1ccc(C(F)(F)F)cc1)N1CCN(C2(C)CCN(C(=O)c3c(C)ncnc3C)CC2)C[C@H]1C | -0.508% [at 46 µM] (inactive) | –
C#CC(O)C(CC)CCCC (stereo not given) | 0.237% (inactive) | –
O=C1OC(=O)c2cc([N+](=O)[O-])ccc21 | 0.0681% (inactive) | –
CCCCCCC(=O)OCC | -0.474% (inactive) | –
CC(C=O)Cc1ccc(C(C)C)cc1 (stereo not given) | -0.176% (inactive) | –
NC(=S)Nc1cccc2ccccc12 | -0.0289% [at 3.72 µM] (inactive) | –
CC(=O)c1ccc(C)cc1 | -0.236% (inactive) | –

SMILES | fluorescence, % of fluorescent control | outcome
c1ccc(CCCc2ccccn2)cc1 | 0.229% (inactive) | –
CCOC(=O)Cn1c(=O)sc2cccc(Cl)c21 | 0.109% (inactive) | –
NC(=O)Nc1nc2ccccc2[nH]1 | 0.0473% (inactive) | –
CC(=O)N[C@@H](CCC(N)=O)C(=O)O | -0.172% [at 46 µM] (inactive) | –
CCCCCCCCCCCl | -0.0248% [at 95.7 µM] (inactive) | –
C1COCCO1 | 0.0586% [at 95.7 µM] (inactive) | –
Nc1cc(C(Cl)=C(Cl)Cl)c(S(N)(=O)=O)cc1S(N)(=O)=O | – | inactive
O=S(=O)(c1cccc2cnccc12)N1CCCNCC1 | 0.391% [at 46 µM] (inactive) | –
CCCC(=O)O[C@]1(C(=O)CCl)[C@@H](C)C[C@H]2[C@@H]3CCC4=CC(=O)C=C[C@]4(C)[C@@]3(F)C(=O)C[C@@]21C | 0.0578% [at 46 µM] (inactive) | –
CC/C=C\C#N | 0.001% (inactive) | –
CC(C)=CCC/C(C)=C/C(=O)O | 0.0603% (inactive) | –
CCCCCCCCCCC1CO1 (stereo not given) | -0.55% (inactive) | –
Nc1ccn(C2CO[C@H](CO)O2)c(=O)n1 (stereo not given in full) | -0.0301% [at 46 µM] (inactive) | –
OC1OC[C@@H](O)[C@H](O)[C@H]1O (stereo not given in full) | -0.0282% (inactive) | –
NCCN1CCNC1=O | -0.131% (inactive) | –
C=CCOc1nc(OCC=C)nc(OCC=C)n1 | 0.092% (inactive) | –
CCCC=O | 0.0072% (inactive) | –
CC(C)(O)C(=O)c1ccc(OCCO)cc1 | -0.0109% (inactive) | –
Fc1ccccc1-c1ccccc1 | 0.0113% [at 95.7 µM] (inactive) | –
COc1ccc(NC(C)=O)cc1 | -0.0435% [at 95.7 µM] (inactive) | –
